Experimental data: PubChem BioAssay (NCATS)
Values without a mark were called inactive. Inconclusive results are not listed. Entries that show only a call come without a potency. Calls of active or inactive are those of the source. Calls come from the whole dose curve; as a rule, active = well fitted curve in the direction sought with a large enough effect; inconclusive = small, poorly fitted or top-dose-only effect, or another doubt; inactive = no such curve, though single readings can be large; an effect the other way counts as inactive or inconclusive.

Tests used:
[1] = target: Phospholipid hydroperoxide glutathione peroxidase GPX4 (Homo sapiens) (UniProt P36969); assay: Primary qHTS Assay for Inhibitors of Recombinant Selenoprotein Glutathione Peroxidase 4 (GPX4) (AID 1845192); note: nearly all actives have a fitted effect of over 65% in size; note: potency is the fitted concentration of half-maximal effect
Chain of Phospholipid hydroperoxide glutathione peroxidase GPX4 (Homo sapiens) (P36969 whole entry, looked up): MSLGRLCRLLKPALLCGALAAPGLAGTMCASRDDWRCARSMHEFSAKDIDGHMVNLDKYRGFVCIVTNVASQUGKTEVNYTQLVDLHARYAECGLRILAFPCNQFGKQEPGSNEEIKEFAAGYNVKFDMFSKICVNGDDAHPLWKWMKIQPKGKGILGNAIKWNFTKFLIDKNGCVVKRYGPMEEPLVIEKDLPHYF
Method in brief: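 GR-coupled assay: recombinant GPX4 preincubated 30 min with compound at room temperature; final 200 nM GPX4, 1 mM GSH, 0.5 mM cumene hydroperoxide, 0.5 mM NADPH, 100 nM GR, 0.01% BSA, pH 7.5 Tris. NADPH fluorescence (340/450 nm) read at 0 and 15 min.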

[2] = target: Cytochrome P450 2D6 (Homo sapiens) (UniProt P10635); assay: qHTS for inhibitors of CYP2D6 against the NCATS DSHEA and TCM libraries (AID 1919972)
Chain of Cytochrome P450 2D6 (Homo sapiens) (P10635 whole entry, looked up): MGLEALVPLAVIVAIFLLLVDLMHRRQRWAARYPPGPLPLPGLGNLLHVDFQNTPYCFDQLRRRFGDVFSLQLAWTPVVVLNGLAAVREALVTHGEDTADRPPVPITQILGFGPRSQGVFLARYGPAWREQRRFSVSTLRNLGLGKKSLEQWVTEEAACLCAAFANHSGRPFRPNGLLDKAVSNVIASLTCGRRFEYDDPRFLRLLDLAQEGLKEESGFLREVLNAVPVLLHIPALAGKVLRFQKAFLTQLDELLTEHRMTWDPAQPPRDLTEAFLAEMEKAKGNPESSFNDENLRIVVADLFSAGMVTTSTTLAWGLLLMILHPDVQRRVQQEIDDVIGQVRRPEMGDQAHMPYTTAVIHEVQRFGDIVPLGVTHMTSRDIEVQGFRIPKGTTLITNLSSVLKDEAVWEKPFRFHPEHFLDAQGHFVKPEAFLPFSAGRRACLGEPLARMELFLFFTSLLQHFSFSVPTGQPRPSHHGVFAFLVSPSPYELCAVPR
Method in brief: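 Steps: enzyme plus luciferin substrate dispensed; test substances pinned; 15 min RT; 1x NADPH regenerating solution added, 30–45 min RT protected from light; detection reagent, 30 min RT; luminescence measured. Minus-enzyme wells as background.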

[3] = target: Cytochrome P450 2C19 (Homo sapiens) (UniProt P33261); assay: qHTS for inhibitors of CYP2C19 against the NCATS DSHEA and TCM libraries (AID 1919974);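 note: luminescence from luciferin released by CYP2C19 oxidation of a pro-luciferin substrate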; note: potency is the fitted concentration of half-maximal effect
Chain of Cytochrome P450 2C19 (Homo sapiens) (P33261 whole entry, looked up): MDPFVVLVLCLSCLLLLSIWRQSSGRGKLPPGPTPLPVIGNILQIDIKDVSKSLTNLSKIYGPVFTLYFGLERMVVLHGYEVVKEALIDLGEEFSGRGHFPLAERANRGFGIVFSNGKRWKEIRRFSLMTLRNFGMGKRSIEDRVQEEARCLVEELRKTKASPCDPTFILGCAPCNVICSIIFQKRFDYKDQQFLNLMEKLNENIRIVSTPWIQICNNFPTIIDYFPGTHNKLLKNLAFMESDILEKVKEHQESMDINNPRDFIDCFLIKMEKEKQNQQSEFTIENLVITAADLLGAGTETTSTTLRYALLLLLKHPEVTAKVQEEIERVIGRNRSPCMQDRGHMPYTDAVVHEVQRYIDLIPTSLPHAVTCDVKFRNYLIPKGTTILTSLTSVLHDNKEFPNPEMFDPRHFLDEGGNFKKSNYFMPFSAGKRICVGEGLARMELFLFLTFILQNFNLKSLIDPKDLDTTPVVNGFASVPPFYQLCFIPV
Method in brief: (§1)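 Light output from converted D-luciferin reports remaining CYP activity. Compounds preincubate with enzyme and substrate for 15 min; NADPH regeneration (1x final) runs the reaction for 30-45 min.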

[4] = KB-3-1 P-gp reporter qHTS against the NCATS DSHEA and TCM libraries (AID 1919975)
Method in brief: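 Cell viability qHTS: 500 KB-3-1 cells/well, substances in titration, ~72 h, 37C; luminescent CellTiter-Glo read.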

[5] = target: Cytochrome P450 1A2 (Homo sapiens) (UniProt P05177); assay: qHTS for inhibitors of CYPIA2 against the NCATS DSHEA and TCM libraries (AID 1919976);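 note: light from luciferin formed by CYP1A2 from a pro-luciferin substrate; series mostly up to about 37 µM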
Chain of Cytochrome P450 1A2 (Homo sapiens) (P05177 whole entry, looked up): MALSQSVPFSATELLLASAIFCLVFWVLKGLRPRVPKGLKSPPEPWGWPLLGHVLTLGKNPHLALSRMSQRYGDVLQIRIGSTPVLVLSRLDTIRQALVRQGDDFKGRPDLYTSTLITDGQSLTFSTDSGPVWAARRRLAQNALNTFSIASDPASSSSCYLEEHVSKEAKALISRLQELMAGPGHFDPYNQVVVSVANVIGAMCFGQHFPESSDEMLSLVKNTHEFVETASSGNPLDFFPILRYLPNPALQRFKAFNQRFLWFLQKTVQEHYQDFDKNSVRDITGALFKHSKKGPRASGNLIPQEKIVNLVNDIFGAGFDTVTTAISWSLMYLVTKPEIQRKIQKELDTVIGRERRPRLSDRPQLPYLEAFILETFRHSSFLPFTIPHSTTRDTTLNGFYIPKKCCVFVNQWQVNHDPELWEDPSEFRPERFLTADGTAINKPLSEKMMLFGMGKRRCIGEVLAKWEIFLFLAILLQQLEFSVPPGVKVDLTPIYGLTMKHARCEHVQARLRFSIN
Method in brief: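 In this quantitative HTS, inhibition of recombinant human CYP1A2 was measured as loss of luciferin-derived luminescence. Turnover ran 30-45 min at RT after NADPH regeneration solution was added.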

[6] = qHTS Counterscreen for compound interference against the NCATS DSHEA and TCM libraries (AID 1919978); conditions: firefly luciferase detection reagent interference, luminescence;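 note: compounds preincubated with 1 µM D-luciferin or buffer before detection reagent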
Method in brief: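 Interference check: test samples were incubated with D-luciferin (final 1 uM) or buffer only for 15 min, room temperature, in a qHTS titration up to 39.8 uM, then developed with detection reagent and read by luminescence.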

[7] = Dual reporter qHTS for agonist of Pregnane X Receptor (hPXR) against the NCATS DSHEA and TCM libraries: Fluorescence readout (AID 1920058)
Source text: (§2) Assay Development and Screening Technology Laboratory (ADST)
(§3) National Center for Advancing Translational Sciences (NCATS), Rockville, MD
(§4) National Institute of Health (NIH), Bethesda, Maryland
(§5) Dietary Supplements and Natural Products have minor oversight of their safety and efficacy. We assembled a collection of Dietary Supplements and Natural Products (DSNP) as well as Traditional Chinese Medicinal (TCM) Plant extracts, which were screened against an in vitro panel of assays, including a liver cytochrome p450 enzyme panel, CAR/PXR signaling pathways, and P-gp transporter assays, to assess their activity. This pipeline facilitated the interrogation of Natural Product-Drug Interaction (NaPDI) through prominent metabolizing pathways. In addition, we compared the activity profiles of the DSNP/TCM substances with those of an approved drug collection. Many of the approved drugs have well-annotated mechanisms of action (MOA) while the MOAs for most of the DSNP and TCM samples remain unknown. Based on the premise that compounds with similar activity profiles tend to share similar targets or MOA, we clustered the library activity profiles to identify overlap with the NCATS Pharmaceutical Collection to predict the MOAs of the DSNP/TCM substances. Overall, we highlight four significant bioactivity profiles (measured by p-values) as examples of this prediction. To assess broad cytotoxicity, we employed screening against a HepG2 cell line. In addition, transporter-mediated drug interactions are utilized in the characterization of DDIs using a P-glycoprotein (P-gp) assays. To profile potential P-gp activity, a differential cell viability was measured against two cell lines: a parental KB-3-1 human cervical adenocarcinoma cell line and the drug-resistant subline KB-8-5-11 that overexpresses P-gp.
(§6) To this end, we profiled both collections for potential CAR and/or PXR activity, employing a previously published 1536-well qHTS assay.
[1] Lee TD, et al. A High-Throughput Screen of a Library of Therapeutics Identifies Cytotoxic Substrates of P-glycoprotein. Mol Pharmacol. Nov 2019;96(5):629-640. doi:10.1124/mol.119.115964
For PXR luciferase reporter gene assays, we used hPXR-LucHepG2cells provided by Dr. Taosheng Chen (Department of Chemical Biology and Therapeutics, St. Jude Children's Research Hospital). Cells were cultured in EMEM supplemented with 10% fetal bovine serum, 100U/mL penicillin and 100ug/mL streptomycin, and 500ug/mL of geneticin.
PROTOCOL TABLE (as described by Inglese J, Shamu CE and Guy RK. 2007)
SEQUENCE No. (e.g., 1, 2, 3, etc.); PARAMETER (e.g., Cells, Incubation, Reagent, etc.); VALUE; DESCRIPTION.
1; Cells; 5 uL; hPXR-LucHepG2; white solid-bottom Greiner plate. […]
8; Read; Fluorescence; ViewLux plate reader. […]
11; Read; Luminescence; ViewLux plate reader. […]

[8] = target: Cytochrome P450 3A4 (Homo sapiens) (UniProt P08684); assay: qHTS for inhibitors of CYP3A4 against the NCATS DSHEA and TCM libraries (AID 1919971);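 note: inhibition lowers luminescence from luciferin made by CYP3A4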
Chain of Cytochrome P450 3A4 (Homo sapiens) (P08684 whole entry, looked up): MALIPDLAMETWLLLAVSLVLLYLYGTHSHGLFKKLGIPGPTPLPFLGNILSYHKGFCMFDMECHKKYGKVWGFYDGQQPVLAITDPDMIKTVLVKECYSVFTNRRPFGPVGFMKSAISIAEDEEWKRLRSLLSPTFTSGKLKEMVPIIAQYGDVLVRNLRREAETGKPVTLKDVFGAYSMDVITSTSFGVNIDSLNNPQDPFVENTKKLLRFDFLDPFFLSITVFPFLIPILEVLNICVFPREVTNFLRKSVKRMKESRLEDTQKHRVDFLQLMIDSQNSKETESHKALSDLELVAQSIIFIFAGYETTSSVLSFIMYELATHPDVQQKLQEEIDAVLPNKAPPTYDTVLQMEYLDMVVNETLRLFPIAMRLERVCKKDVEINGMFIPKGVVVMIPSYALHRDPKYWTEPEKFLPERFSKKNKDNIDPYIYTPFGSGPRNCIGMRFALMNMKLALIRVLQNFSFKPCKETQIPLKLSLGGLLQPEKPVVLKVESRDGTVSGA
Method in brief: as §1

[9] = target: Cytochrome P450 2C9 (Homo sapiens) (UniProt P11712); assay: qHTS for inhibitors of CYP2C9 against the NCATS DSHEA and TCM libraries (AID 1919973);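 note: luminogenic pro-luciferin CYP2C9 substrate turned into luciferin with NADPH regeneration; series mostly up to about 34 µM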
Chain of Cytochrome P450 2C9 (Homo sapiens) (P11712 whole entry, looked up): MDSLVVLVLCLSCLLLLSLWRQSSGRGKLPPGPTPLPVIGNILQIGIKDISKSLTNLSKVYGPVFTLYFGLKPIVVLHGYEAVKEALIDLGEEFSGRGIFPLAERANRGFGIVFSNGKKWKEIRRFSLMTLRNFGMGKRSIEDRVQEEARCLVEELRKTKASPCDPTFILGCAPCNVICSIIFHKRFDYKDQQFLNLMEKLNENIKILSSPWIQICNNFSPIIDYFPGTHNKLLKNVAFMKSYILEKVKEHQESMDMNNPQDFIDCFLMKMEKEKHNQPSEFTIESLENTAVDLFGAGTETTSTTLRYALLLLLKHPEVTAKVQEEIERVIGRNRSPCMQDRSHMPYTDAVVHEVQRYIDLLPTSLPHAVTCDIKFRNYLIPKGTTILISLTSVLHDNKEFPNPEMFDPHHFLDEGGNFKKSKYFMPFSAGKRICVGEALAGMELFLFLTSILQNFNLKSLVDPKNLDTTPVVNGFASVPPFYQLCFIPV
Source text: as §2, §3, §4, §5, §6
[1] […]
9; Read; Luminescence; ViewLux plate reader. […]

[10] = target: Nuclear receptor subfamily 1 group I member 2 (Homo sapiens) (UniProt O75469); assay: Dual reporter qHTS for agonist of Pregnane X Receptor (hPXR) against the NCATS DSHEA and TCM libraries: Luminescence readout (AID 1920059)
Chain of Nuclear receptor subfamily 1 group I member 2 (Homo sapiens) (O75469 whole entry, looked up): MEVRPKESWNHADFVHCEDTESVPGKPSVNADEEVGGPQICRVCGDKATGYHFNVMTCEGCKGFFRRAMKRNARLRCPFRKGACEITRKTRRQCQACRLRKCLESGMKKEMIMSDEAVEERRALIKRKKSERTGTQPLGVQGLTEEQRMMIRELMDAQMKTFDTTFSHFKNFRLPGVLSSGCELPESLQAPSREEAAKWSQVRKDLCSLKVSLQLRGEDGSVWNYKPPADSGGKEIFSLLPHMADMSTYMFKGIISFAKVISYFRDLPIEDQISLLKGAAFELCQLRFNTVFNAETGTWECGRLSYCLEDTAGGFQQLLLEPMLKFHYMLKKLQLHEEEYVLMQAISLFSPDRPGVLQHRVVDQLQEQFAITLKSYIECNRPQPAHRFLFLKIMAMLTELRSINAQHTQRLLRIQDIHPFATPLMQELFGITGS
Method in brief: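 hPXR-Luc HepG2 cells, 2000/well in 5% charcoal-stripped FBS medium, attached 5 h, then exposed 24 h at 37C to compounds. Viability by CellTiter-Fluor, then luciferase luminescence with ONE-Glo.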

For `Nc1ccc(C(=O)Oc2ccccc2)c(O)c1`, the Potency [1] was “inactive”.
With `CN[C@@H]1[C@H](O)[C@H](NC)[C@H]2O[C@@]3(O)C(=O)C[C@@H](C)O[C@H]3O[C@@H]2[C@H]1O` the Potency [1] was “inactive”.
In the case of `Nc1ccc(S(=O)(=O)c2ccc(N)cc2)cc1`, the Potency [1] is reported as “inactive”.
For `CC(C)=CCC[C@@](C)(O)[C@H]1CC=C(C)CC1`, the outcome [2] was “inactive”, the Potency [3] was 5.01 µM (active) and the outcome [4] was “inactive”. The outcome [5] was “inactive”, the max response [6] was 1.71% and the outcome [7] was “inactive”.
With `C[C@@H](c1ncncc1F)C(O)(Cn1cncn1)c1ccc(F)cc1F` (stereo partly drawn) the Potency [1] was “inactive”.
For `CN1C(=O)CC(c2ccccc2)C1=O` (stereo not drawn), the Potency [1] was “inactive”.
In the case of `COc1nccnc1NS(=O)(=O)c1ccc(N)cc1`, the Potency [1] is reported as “inactive”.
For `CCCCCCCCCCCCCCCCCCO`, the Potency [1] was “inactive”.
In the case of `CC[C@H](C)[C@H](N)C(=O)O`, the Potency [1] is reported as “inactive”.
With `CC1CCN(CCCC(=O)c2ccc(F)cc2)CC1` the Potency [1] was “inactive”.
For `O=C(/C=C/c1ccc(O)c(O)c1)O[C@@H]1C[C@@](OC(=O)/C=C/c2ccc(O)c(O)c2)(C(=O)O)C[C@@H](O)[C@@H]1O`, the outcome [8] was “inactive”, the outcome [2] was “inactive” and the outcome [9] was “inactive”. The Potency [3] was “inactive”, the outcome [4] was “inactive” and the max response [6] was 5.25%. The outcome [7] was “inactive” and the outcome [10] was “inactive”.
For `CC(=O)Oc1cccc(C)c1`, the Potency [1] was “inactive”.
For `CN(C/C=C/C#CC(C)(C)C)Cc1cccc2ccccc12`, the Potency [1] was “inactive”.
With `C[C@H]1COc2c(C3(N)CC3)c(F)cc3c(=O)c(C(=O)O)cn1c23` the Potency [1] was “inactive”.
For `OCc1ccc(Cl)cc1Cl`, the Potency [1] was “inactive”.
With `CCCC(O)C(CC)CO` (stereo not drawn) the Potency [1] was “inactive”.
For `CC(=O)N(CC(O)CN(C(C)=O)c1c(I)c(C(=O)NCC(O)CO)c(I)c(C(=O)NCC(O)CO)c1I)c1c(I)c(C(=O)NCC(O)CO)c(I)c(C(=O)NCC(O)CO)c1I` (stereo not drawn), the Potency [1] was “inactive”.
With `NC(=O)NC1NC(=O)NC1=O` (stereo not drawn) the Potency [1] was “inactive”, the outcome [8] was “inactive” and the outcome [2] was “inactive”. For the same molecule, the outcome [9] was “inactive”, the Potency [3] was “inactive” and the outcome [4] was “inactive”. For the same molecule, the outcome [5] was “inactive”, the max response [6] was -2.81% and the outcome [7] was “inactive”. For the same molecule, the outcome [10] was “inactive”.
For `CN(C(=O)c1c(O)c2ccccc2n(C)c1=O)c1ccccc1`, the Potency [1] was “inactive”.
In the case of `Cc1cc(OI)c(C(C)C)cc1-c1cc(C(C)C)c(OI)cc1C`, the Potency [1] is reported as “inactive”.
With `CC(C)=CCC/C(C)=C/CO` the Potency [1] was “inactive”.
For `CC[N+](CC)(CC(=O)Nc1c(C)cccc1C)Cc1ccccc1`, the Potency [1] was “inactive”.
In the case of `OC(CCN1CCCC1)(c1ccccc1)C1CCCCC1` (stereo not drawn), the Potency [1] is reported as “inactive”.
For `O=C(O)CCCCC1CCSS1` (stereo not drawn), the Potency [1] was “inactive”.
With `CC1(C)S[C@@H]2[C@H](NC(=O)C(C(=O)O)c3ccccc3)C(=O)N2[C@H]1C(=O)O` (stereo partly drawn) the Potency [1] was “inactive”.
For `CC(=O)OC[C@H]1O[C@@](COC(C)=O)(O[C@H]2O[C@H](COC(C)=O)[C@@H](OC(C)=O)[C@H](OC(C)=O)[C@H]2OC(C)=O)[C@@H](OC(C)=O)[C@@H]1OC(C)=O`, the Potency [1] was “inactive”.
For `O=C(O)COC(=O)Cc1ccccc1Nc1c(Cl)cccc1Cl`, the Potency [1] was “inactive”.
For `CC(=O)Oc1cccc(O)c1`, the Potency [1] was “inactive”.
In the case of `Cc1ccc(C(C)C)c(O)c1`, the Potency [1] is reported as “inactive”, the outcome [8] is reported as “inactive” and the outcome [2] is reported as “inactive”. For the same molecule, the outcome [9] was “inactive”, the outcome [4] was “inactive” and the max response [6] was 0.241%. The outcome [7] was “inactive” and the outcome [10] was “inactive”.
In the case of `NC(N)=NS(=O)(=O)c1ccc(N)cc1`, the Potency [1] is reported as “inactive”.
In the case of `CCCNC(C)C(=O)Nc1c(C)csc1C(=O)OC` (stereo not drawn), the Potency [1] is reported as “inactive”.
For `CC(C)c1cc2c(cc1S(=O)(=O)O)[C@@]1(C)CCC[C@@](C)(C(=O)O)[C@@H]1CC2`, the Potency [1] was “inactive”.
For `COc1ccc(NS(=O)(=O)c2ccc(N)cc2)nn1`, the Potency [1] was “inactive”.
In the case of `Cc1ccsc1C(=CCCN1CCC[C@@H](C(=O)O)C1)c1sccc1C`, the Potency [1] is reported as “inactive”.
For `CCCCCCCCCCCCCCCCC(C(=O)O)C(O)(CC(=O)O)C(=O)O` (stereo not drawn), the Potency [1] was 4.47 µM (active).
